# Screening data deposited in PubChem by National Center for Advancing Translational Sciences (NCATS).
# SMN2 splice enh = enhancers of SMN2 splice variant expression; actives 2.8% (n = 210,000); HEK293 SMN2-luciferase splicing reporter, luminescence, 30-36 h; Potency, µM (titrated, usually from 46.1 µM), without a hit: top-dose activity change, positive = activation, most hits filed as activators; note: % of control where 0% means no effect; nearly all actives have a fitted effect of over 55% in size
#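 HEK293 cells carry an SMN2 […]–luciferase reporter in which exon 7 inclusion puts luciferase in frame. Cells were plated 10-12 h before compound addition, then incubated 30-36 h at 37C. ONE-Glo luminescence was read; sodium butyrate at 4.5 mM final served as control.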
# NPC1 promoter act = activators of NPC1 promoter; Huh7 NPC1 promoter luciferase reporter, 24 h; AID 485313; Potency, µM (titrated, usually from 9.22 µM), without a hit: top-dose activation, most hits filed as activators; actives 2.4% (n = 320,000); note: % of control where 0% means no effect; nearly all actives have a fitted effect of over 60% in size
#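 Quantitative HTS used a cell-based reporter: Huh7 cells stably bearing the NPC1 promoter upstream of luciferase were treated with compounds for 24 h, and promoter activation was read as luminescence.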
# Rab9 prom act = activates the Rab9 promoter | Huh7 Rab9 promoter-luciferase reporter, luminescence, 24 h | Potency, µM (series often up to 9.22 µM), for inactives: top-dose activation, negative = inhibition, actives largely listed as activators | actives 2.8% (n = 320,000) | AID 485297; note: % of control where 0% means no effect; nearly all actives have a fitted effect of over 60% in size
#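 Using Huh7 cells stably transfected with Rab9 promoter–luciferase, compounds were incubated 24 h at 37 °C, 5% CO2; luciferase luminescence was read 10 min after reagent addition.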
# KinaseGlo FLuc = blocks Kinase-Glo luciferase, a counter-screen artifact; actives 0.28% (n = 200,000); AID 1379; Kinase-Glo luciferase, ATP luminescence, 8 min; Potency, µM (highest dose often 38.3 µM), without a hit: at the top dose activity change, negative = inhibition, hits mostly inhibitors; note: % is set by controls: 0 for no effect and ±100 for the full control effect; nearly all actives have a fitted effect of over 60% in size
#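 Inhibition of Kinase-Glo luciferase light generation was assessed at 10 uM ATP in pH 7.2 imidazole buffer, with luminescence measured after eight minutes at ambient temperature.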
# FLuc counter = inhibits or activates purified firefly luciferase, miR-21 counter-screen. Potency, µM (doses to about 57.5 µM), for inactives: at the top dose activity change, negative = inhibition, usual class: inhibitors. P08659. purified FLuc, Km substrates, luminescence inhibition. actives 6.9% (n = 360,000);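 note: plate controls were vehicle for no effect and reference inhibitor for full effect; nearly all actives have a fitted effect of over 55% in size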
# Target sequence (P08659 whole entry, looked up): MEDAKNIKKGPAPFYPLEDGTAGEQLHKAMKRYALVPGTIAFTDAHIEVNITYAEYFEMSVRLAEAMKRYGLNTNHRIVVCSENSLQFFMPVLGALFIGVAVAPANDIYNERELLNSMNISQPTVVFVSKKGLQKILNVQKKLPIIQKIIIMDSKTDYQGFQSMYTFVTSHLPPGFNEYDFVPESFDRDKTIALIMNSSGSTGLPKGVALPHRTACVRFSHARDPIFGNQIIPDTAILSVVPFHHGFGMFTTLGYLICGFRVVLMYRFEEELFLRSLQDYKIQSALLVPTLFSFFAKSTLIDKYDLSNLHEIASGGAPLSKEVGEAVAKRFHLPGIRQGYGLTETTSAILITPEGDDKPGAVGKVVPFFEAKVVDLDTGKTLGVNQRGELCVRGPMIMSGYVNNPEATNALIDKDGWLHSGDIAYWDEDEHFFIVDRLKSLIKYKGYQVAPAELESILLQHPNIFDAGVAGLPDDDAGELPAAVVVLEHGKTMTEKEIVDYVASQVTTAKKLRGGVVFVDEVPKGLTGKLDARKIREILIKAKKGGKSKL
#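 Biochemical qHTS of compounds, final roughly 60 µM downward over six points, against 10 nM purified firefly luciferase using Km concentrations of substrates (10 uM D-luciferin, 10 uM ATP) in Tris acetate pH 7.5 buffer; luminescence output.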
# ELG1 genotoxic = genotoxicity induction in ELG1-luciferase HEK293T cells | AID 504466 | HEK293T ELG1-luciferase reporter, luminescence, 16 h | Potency, µM (titrated, usually from 46 µM), inactives show at the top dose activity change, positive = activation, hits mostly activators | actives 1.3% (n = 330,000); note: % of control where 0% means no effect; nearly all actives have a fitted effect of over 60% in size
#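 Luminescence read-out: rising ELG1-luciferase signal, reflecting elevated ELG1 protein under genetic stress, flags genotoxic compounds. Cells were treated for 16 hr at 37 °C before ONE-Glo detection.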
# * hit, by the source's call; ? = inconclusive; . = no result given; [ ] = dose if it differs, or a comment. Shown are actives, neighbours in structure and some others; about 7.4% of the full set was active somewhere. Calls come from the whole dose curve; as a rule, active = well fitted curve in the direction sought with a large enough effect; inconclusive = small, poorly fitted or top-dose-only effect, or another doubt; inactive = no such curve, though single readings can be large; an effect the other way counts as inactive or inconclusive. Potency is the fitted concentration of half-maximal effect.
SMILES,SMN2 splice enh,NPC1 promoter act,Rab9 prom act,KinaseGlo FLuc,FLuc counter,ELG1 genotoxic
Cc1ccc(NC(=O)C2CC3CCC2C3)c(Br)c1 (stereo not given),.,3.98µM*,?,.,16.9µM*,?
CC(=O)N(/N=C1\Sc2ccccc2C1=O)c1ccc(C)cc1C,-67.5%,?,22.9%,-3.6%,16.9µM*,14.6µM*
COc1ccc(N(C)C(=O)c2cc3c(s2)-c2ccccc2OC3)cc1,-23.6%,.,.,.,?,.
O=C(NC1CC(=O)N(c2cccc(F)c2)C1)C(c1ccccc1)c1ccccc1 (stereo not given),.,.,.,.,-0.3%,.
CCOC(=O)c1ccc(N2Cc3ccccc3C2)cc1O,.,26.9%,?,-1.1%,8.49µM*,?
C=CCN=Cc1c(C)[nH]n(-c2ccccc2)c1=O,?,29.0%,3.55µM*,-1.3%,?,13.9%
O=C(O)c1ccc(-c2cccc([N+](=O)[O-])c2)o1,.,-0.8%,-0.3%,.,-15.8%,-2.7%
COc1ccc(C)cc1Nc1nc(N)c2ccccc2n1,.,3.6%,0.4%,.,?,-3.1%
COc1ccccc1C(=O)Nc1nc2cc3c(cc2s1)OCO3,.,1.78µM*,1.58µM*,.,0.536µM*,?
Cc1cnc(NC(=O)c2ccc(-c3ccc([N+](=O)[O-])cc3)o2)s1,.,-3.9%,-4.0%,.,-4.0%,-0.4%
CCCN1CCc2nc(N3CCN(c4ncccn4)CC3)ncc2C1,.,.,.,.,8.4%,.
CC(=O)Oc1ccc2c(=O)c(-c3nc4ccccc4s3)coc2c1,12.6µM*,1.26µM*,1.26µM*,10µM*,1.07µM*,?
Cc1ccc(NC(=O)CCc2c(C)nn(-c3ccc(N4CCCCC4)nn3)c2C)cc1,.,1.58µM*,?,.,10.7µM*,9.7%[9.26 µM]
CCc1nc(SCc2cc(=O)c3cc(F)ccc3[nH]2)n[nH]1,.,.,.,.,-5.0%,.
Cc1ccc(-n2c(=O)c3sc4ccccc4c3n(C)c2=O)cc1F,-6.4%,.,.,.,-0.9%,.
Cc1csc(NC(=O)c2ccc(Cl)cc2[N+](=O)[O-])n1,11.2µM*,?,4.47µM*,-3.6%,26.9µM*,?
O=C(NCc1nc2ccccc2[nH]1)c1ccc([N+](=O)[O-])cc1,-5.4%,-2.5%,2.1%,-1.5%,3.3%,-11.2%
CCCOC(=O)c1cc(NC(=O)/C=C/c2ccccc2)ccc1O,.,-0.4%,0.3%,-6.1%,15.1µM*,-7.9%
CCN(CC)CCn1c(-c2ccccc2)nc2c(NCCO)nc(C)nc21,1.7%,.,.,-5.2%,.,.
COc1ccc(-c2csc(NC(=O)CC(C)C)n2)cc1,-62.8%,?,?,-3.7%,?,14.3%
O=C(O)c1cc(-c2ccc3c(c2)OCO3)nc2ccc(Br)cc12,7.1%,9.7%,11.2%,-1.1%,3.01µM*,4.6%
CC(C)n1cnc2cc(NCc3ccccn3)ccc21,17.8µM*,1.78µM*,?,-4.6%,23.9µM*,?
COc1ccccc1C(=O)OCC(=O)c1ccc(CNC(C)=O)s1,.,.,.,.,.,0.4%
Cn1c(-c2ccccc2)c(C=O)c2ccccc21,.,5.5%,0.4%,-2.5%,?,9.9%
COc1ccc(NC(=O)c2cn(-c3ccccc3)nc2-c2ccncc2)cc1,-2.8%,-4.6%,-2.2%,-2.2%,?,-7.7%
SMILES,SMN2 splice enh,NPC1 promoter act,Rab9 prom act,KinaseGlo FLuc,FLuc counter,ELG1 genotoxic
CC(OC(=O)c1ccc(Br)o1)C(=O)Nc1ccc2c(c1)OCCO2 (stereo not given),.,1.2%,1.1%,.,.,1.5%
COc1ccc(CNC(=O)c2cccn2-c2nnc(N3CCCC3)s2)c(OC)c1,.,.,.,.,-10.2%,.
Cc1cc([N+](=O)[O-])nn1Cc1ccc(C(=O)N/N=C/c2ccc(N(C)C)cc2)cc1,.,-4.2%,-6.2%,.,9.53µM*,4.2%
CC(O)C#C[Si](C)(C)c1ccccc1 (stereo not given),7.2%,.,.,1.1%,.,.
COc1ccc(Cc2nc(C(=O)Nc3ccc(OC)cc3)cs2)cc1,-29.1%,0.1%,-7.4%,-1.3%,23.9µM*,?
COc1cccc(NC(=O)Cn2nc(C)c3c(C)n(-c4ccccc4)nc3c2=O)c1,.,.,.,.,-8.0%,.
O=C(Nc1ccccc1)N1CCc2ccccc21,14.1µM*,1.58µM*,1µM*,?,21.3µM*,9.2µM*
O=C(O)c1ccc(NC(=O)c2cn(-c3ccccc3)nc2-c2ccc(Br)cc2)cc1,6.5%,0.2%,-4.9%,2.0%,3.79µM*,-0.2%
Clc1ccc2c(c1)[C@H]1OCC[C@H]1[C@@H](c1ccco1)N2,22.4µM*,?,?,-13.9%,4.78µM*,?
C[C@@H](O)[C@H]1C(=O)N2C(C(=O)O)=C(SCCN=CN)C[C@H]12,.,-3.2%[46.1 µM],-5.3%[46.1 µM],.,.,.
Cc1oc(-c2ccc(Cl)cc2)nc1CSc1nc2ncccc2[nH]1,.,.,.,.,-7.1%,.
COc1ccc(-c2cc(C(=O)NCC(C)C)no2)cc1,11.2µM*,1.41µM*,0.708µM*,0.6%,2.39µM*,2.59µM*
COC(=O)c1ccccc1C[C@]1(C(=O)OC)C=C[C@H](C)[C@@H](c2ccccc2)N1C(=O)C(F)(F)F,-6.5%,.,.,-0.3%,.,.
N=C1N=C(N)c2cc3ccccc3cc21,13.0%,.,.,.,.,.
COc1ccc(S(=O)(=O)Nc2ccc3c(c2)n(C)c(=O)n3C)cc1OC,.,2.1%,0.9%,.,1.9%,?
CC(C)CCNC(=O)CN1C(=O)CCn2nc(-c3cn(C)c4ccccc34)cc21,.,.,.,.,7.5%,.
Cc1ccc(C(=O)OCC(=O)N2CCC(C)CC2)cc1S(=O)(=O)N1CCCCC1,.,0.1%,3.3%,.,16.9µM*,2.7%
Cc1ccc(NC(=O)c2cccc(F)c2)cc1S(=O)(=O)N1CCCCCC1,-29.6%,-2.7%,-2.1%,-1.9%,-6.4%,-13.1%
CCOc1ncccc1C(=O)OCC(=O)c1ccccc1Br,17.1%,1.4%,0.0%,-5.0%,13.5µM*,3.7%
Cc1ccc2cc(NC(=O)Cc3ccccc3)ccc2n1,.,1.41µM*,2µM*,.,3.38µM*,?
CC1CCC/C(=C\Nc2ccc3c(c2)OCO3)C1=O (stereo not given),?,?,?,-19.5%,8.49µM*,10.3µM*
O=C(COc1ccc(Cl)cc1Cl)Nc1cccc(-c2ccc(N3CCOCC3)nn2)c1,.,?,1µM*,.,0.426µM*,1.83µM*
COc1ccc(N2CCN(C(=O)c3ccc(-c4nc(COc5ccccc5)c(C)o4)cc3)CC2)cc1,.,.,.,.,-10.6%,.
Oc1ccc(-c2cn3cc(C(F)(F)F)ccc3n2)cc1,0.891µM*,0.794µM*,0.501µM*,-15.7%,0.675µM*,2.06µM*
Cc1ccc(C)c(Cn2nnc(C(=O)Nc3ccc4c(c3)OCCO4)c2N)c1,.,?,?,.,?,4.4%
S=C(S)NCCCn1ccnc1,-5.2%[9.22 µM],.,.,-1.6%[7.66 µM],.,.
